# Experimental data: PubChem BioAssay
# Records with an inconclusive call do not appear. Active and inactive are the calls of the source. Unless noted, the rule behind the calls is not given here.
# Columns and labels:
# [1] = rapamycin-like changes in RPL19A-GFP expression – cell-based, S. cerevisiae, multiplex flow cytometry, primary screen (AID 1862; in the data active = percent of DMSO control GFP below about 86%;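 note: lower values mimic rapamycin by blocking the RPL19A rise seen in DMSO cells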); settings: S. cerevisiae RPL19A-GFP strain, flow cytometry fluorescence, 3 h; at 10 µM; stronger effect = lower value
# [2] = TOR pathway GLN3 branch reporter MEP2-GFP changes – S. cerevisiae, multiplex flow cytometry, primary screen (AID 1867;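 active = GFP response, as percent of the DMSO control, above the screen-wide mean plus 3 SD, about 139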;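 note: median GFP channel fluorescence of barcode-gated MEP2-GFP cells measured by flow cytometry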); settings: S. cerevisiae MEP2-GFP strain, 3 h, at 10 µM, stronger effect = higher value
# [3] = TOR pathway RTG branch CIT2 reporter changes – S. cerevisiae, GFP fusion, multiplex flow cytometry, primary screen (AID 1870;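 active = percent response above a set limit, the screen-wide mean plus 3 SD, cut at about 130% in these data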;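 note: barcoded CIT2-GFP strain pooled with four other GFP strains with rapamycin as positive control; median GFP fluorescence per well over plate mean of DMSO wells so 100% = DMSO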); settings: S. cerevisiae CIT2-GFP expression, 3 h, at 10 µM, stronger effect = higher value
# [4] = TOR pathway LAP4-GFP level changes – S. cerevisiae, multiplex flow cytometry, primary screen (AID 1873;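 active = GFP signal, as percent of the solvent control, above the screen mean plus 3 SD, about 149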); settings: S. cerevisiae LAP4-GFP expression, 3 h, at 10 µM, stronger effect = higher value
# [5] = yeast AGP1-GFP level changes, GLN3 branch – cell-based, multiplex flow cytometry, S. cerevisiae, primary screen (AID 1887;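 active = GFP signal above the screen-wide mean plus 3 SD, that is over about 124.5% of the solvent control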;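 note: AGP1-GFP fusion strain of S. cerevisiae within a five-strain barcoded multiplex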); settings: 3 h, at 10 µM, stronger effect = higher value
# [6] = reduced mouse 2C T cell binding to pMHC/ICAM-1 vesicles – MLPCN validation set, flow cytometry, LFA-1/ICAM-1 modulator project, pilot screen (AID 2523;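 active = response below a set limit, under 55% cells CD8-positive and vesicle-bound, and CD8 cells' 90th-percentile brightness under 279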;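 for vesicle binding response: mean PE anti-B7-1 fluorescence of CD8+ cells relative to row control; 100% = QL9-loaded vesicles with DMSO vehicle in the same plate row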); settings: 2C mouse CD8+ T cells, at 7 µM, stronger effect = lower value; double positive events: measured here: CD8+/vesicle+ event percentage
# [7] = target: Integrin beta-1 (Homo sapiens) + Integrin alpha-4 (Homo sapiens) (UniProt P13612+P05556); assay: alpha4beta1 integrin LIBS antibody binding reduction – U937 cells, HUTS-21 mAb, flow cytometry, validation set, VLA-4 allosteric modulator project, pilot screen (AID 2674;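 active = inhibition above 50%, about 3 SD of the validation set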;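 note: antibody binding induced by the VLA-4 ligand LDV present at three times its Kd; 0% = LDV ligand with antibody and no compound and 100% = antibody without LDV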); settings: HUTS-21 LIBS mAb binding, at 6.7 µM, stronger effect = higher value
# [8] = calorie-restriction mimetic ROS inhibitors, yeast – validation compound set, pilot screen (AID 2706;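 active = superoxide response below 65% of plate, a cut near 3 SD across the whole screen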;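 note: yeast exposed to compound for one week at 30 degrees C before staining; 100% = mean of all compound wells on the same plate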); settings: S. cerevisiae aging, superoxide DHE fluorescence; at 10 µM; stronger effect = lower value
# [9] = target: Beta-adrenergic receptor kinase 1 (Homo sapiens) (UniProt P25098); assay: GRK2 binders displacing RNA aptamer, biochemical, validation, human GRK2, bead flow cytometry (AID 488806;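 active = aptamer binding inhibition above 30%, about 3 SD of noise from non-fluorescent compounds; inactive = inhibition at or below 30%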); settings: bead-bound GRK2, FAM-aptamer displacement, at 10 µM, stronger effect = higher value
# [10] = target: Beta-2 adrenergic receptor (Homo sapiens) (UniProt P07550); assay: agonist-induced loss of surface beta2AR – cell-based, FAP fluorogen, flow cytometry, validation set, pilot screen (AID 504459;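 active = percent response above 42, roughly 3 SD of non-fluorescent test compounds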;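 note: agonist-driven loss of surface beta2AR via internalization measured by FAP dye flow cytometry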); settings: Am2.2-beta2AR cells, at 10 µM, stronger effect = higher value
# [11] = target: AP-2 complex subunit beta (Homo sapiens) (UniProt P63010); assay: beta-arrestin/AP2 interaction blockers – biochemical, validation set, GST-AP2 beads, flow cytometry, pilot screen (AID 504541;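 active = inhibition above 54%, about 3 SD of non-fluorescent compounds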;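 note: AP2 carries R879A mutation and is captured from E. coli lysate; bead-bound FITC arrestin peptide fluorescence measuring arrestin peptide binding to AP2; 0% = DMSO wells and 100% = excess unlabeled arrestin peptide control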); settings: FITC arrestin peptide, at 10 µM, stronger effect = higher value
# [12] = cytosolic pH regulators acting via V-ATPase – S. cerevisiae, pHLuorin, HTS validation (AID 504600; in the data active = response above about 15%;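 note: plate controls were DMSO for no effect and reference compound for full effect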); settings: V-ATPase proton transport, at 10 µM, stronger effect = higher value
# [13] = test system: anti-desmoglein-3 scFv antibody binding to human DSG3; assay: blockers of pathogenic pemphigus antibody–desmoglein-3 binding – biochemical, validation compound set, bead-based, flow cytometry, pilot screen (AID 588368;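 active = binding below the plate cutoff, the plate median minus 3 SD, with a reading above zero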;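 note: signal is the median channel fluorescence of bead-bound GFP antibody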); settings: Protein G beads, DSG3-Fc, scFv-GFP binding, at 10 µM, stronger effect = lower value
# [14] = test system: Botulinum neurotoxin type F light chain protease (Clostridium botulinum); assay: Clostridium botulinum type F light chain protease inhibitors, microsphere substrate cleavage, validation (AID 588459); settings: multiplex microsphere protease substrate cleavage assay, flow cytometry; at 10 µM; stronger effect = higher value
# [15] = target: Botulinum neurotoxin type A (Clostridium botulinum) (UniProt P0DPI0); assay: BoNT/A light chain protease inhibitors, biochemical, multiplex microsphere flow cytometry, validation set (AID 588460); settings: at 10 µM, stronger effect = higher value
# [16] = target: Lethal factor (Bacillus anthracis) (UniProt P15917); assay: Bacillus anthracis lethal factor inhibition, microsphere flow cytometry protease assay, validation at 10 µM (AID 588461); settings: multiplex microsphere protease cleavage assay, stronger effect = higher value
# [17] = Nile Red efflux blockade in pump-expressing yeast – validation compound set, multiplex, phenotypic, pilot screen (AID 588506;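 active = efflux inhibition above 0.42, the validation set average plus 4 SD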;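 note: Nile Red retained in cells so higher fluorescence means more efflux inhibition; 0 = negative control wells and 1 = enniatin B 25 µM full block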); settings: S. cerevisiae pump-expressing triplex, Nile Red efflux flow cytometry; at 10 µM; stronger effect = higher value
# [18] = target: ATP-binding cassette sub-family B member 6 (Homo sapiens) (UniProt Q9NP58); assay: blockers of ABCB6-driven porphyrin uptake – K562-ABCB6 cells, flow cytometry, validation set, pilot screen (AID 588550;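 active = inhibition above the screen-wide mean plus 3 SD, about 51%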;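 note: 0% = DMSO wells and 100% = benzethonium chloride 70 µM positive control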); settings: K562-ABCB6 porphyrin accumulation, 1 h, at 10 µM, stronger effect = higher value
# [19] = AML differentiation inducers, ER-HoxA9 marrow cells – cell-based, GFP/MAC1 double positive, flow cytometry, validation set, primary screen (AID 588685;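 active = differentiation response of at least 50%, scaled between solvent and reference control, from cells with both markers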;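 note: compound exposure lasts four days before antibody staining and flow analysis; 0% = DMSO wells and 100% = 5 µM fulvestrant positive control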); settings: stronger effect = higher value
# Chain of Integrin beta-1 (Homo sapiens) + Integrin alpha-4 (Homo sapiens) (P05556 whole entry, looked up): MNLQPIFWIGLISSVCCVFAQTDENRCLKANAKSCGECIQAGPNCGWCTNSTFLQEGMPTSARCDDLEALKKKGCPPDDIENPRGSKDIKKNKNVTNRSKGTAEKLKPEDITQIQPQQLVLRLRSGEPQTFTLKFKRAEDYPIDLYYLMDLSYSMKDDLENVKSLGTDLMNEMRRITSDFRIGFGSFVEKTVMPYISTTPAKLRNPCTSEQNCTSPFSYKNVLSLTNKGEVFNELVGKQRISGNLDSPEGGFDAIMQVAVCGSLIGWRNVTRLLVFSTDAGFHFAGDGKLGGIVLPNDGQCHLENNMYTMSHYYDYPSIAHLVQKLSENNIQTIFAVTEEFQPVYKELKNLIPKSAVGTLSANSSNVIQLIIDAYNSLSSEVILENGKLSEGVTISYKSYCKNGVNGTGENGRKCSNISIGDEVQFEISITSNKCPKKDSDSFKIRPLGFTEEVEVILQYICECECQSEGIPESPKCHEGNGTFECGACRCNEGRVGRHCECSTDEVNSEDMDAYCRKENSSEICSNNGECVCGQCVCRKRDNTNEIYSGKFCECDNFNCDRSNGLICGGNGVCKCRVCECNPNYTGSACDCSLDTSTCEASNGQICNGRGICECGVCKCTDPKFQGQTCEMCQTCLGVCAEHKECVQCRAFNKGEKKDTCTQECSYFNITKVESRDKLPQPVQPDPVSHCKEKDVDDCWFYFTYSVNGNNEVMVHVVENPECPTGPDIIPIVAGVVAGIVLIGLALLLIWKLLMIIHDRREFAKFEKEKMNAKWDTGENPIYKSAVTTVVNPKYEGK
# Chain of Integrin beta-1 (Homo sapiens) + Integrin alpha-4 (Homo sapiens) (P13612 whole entry, looked up): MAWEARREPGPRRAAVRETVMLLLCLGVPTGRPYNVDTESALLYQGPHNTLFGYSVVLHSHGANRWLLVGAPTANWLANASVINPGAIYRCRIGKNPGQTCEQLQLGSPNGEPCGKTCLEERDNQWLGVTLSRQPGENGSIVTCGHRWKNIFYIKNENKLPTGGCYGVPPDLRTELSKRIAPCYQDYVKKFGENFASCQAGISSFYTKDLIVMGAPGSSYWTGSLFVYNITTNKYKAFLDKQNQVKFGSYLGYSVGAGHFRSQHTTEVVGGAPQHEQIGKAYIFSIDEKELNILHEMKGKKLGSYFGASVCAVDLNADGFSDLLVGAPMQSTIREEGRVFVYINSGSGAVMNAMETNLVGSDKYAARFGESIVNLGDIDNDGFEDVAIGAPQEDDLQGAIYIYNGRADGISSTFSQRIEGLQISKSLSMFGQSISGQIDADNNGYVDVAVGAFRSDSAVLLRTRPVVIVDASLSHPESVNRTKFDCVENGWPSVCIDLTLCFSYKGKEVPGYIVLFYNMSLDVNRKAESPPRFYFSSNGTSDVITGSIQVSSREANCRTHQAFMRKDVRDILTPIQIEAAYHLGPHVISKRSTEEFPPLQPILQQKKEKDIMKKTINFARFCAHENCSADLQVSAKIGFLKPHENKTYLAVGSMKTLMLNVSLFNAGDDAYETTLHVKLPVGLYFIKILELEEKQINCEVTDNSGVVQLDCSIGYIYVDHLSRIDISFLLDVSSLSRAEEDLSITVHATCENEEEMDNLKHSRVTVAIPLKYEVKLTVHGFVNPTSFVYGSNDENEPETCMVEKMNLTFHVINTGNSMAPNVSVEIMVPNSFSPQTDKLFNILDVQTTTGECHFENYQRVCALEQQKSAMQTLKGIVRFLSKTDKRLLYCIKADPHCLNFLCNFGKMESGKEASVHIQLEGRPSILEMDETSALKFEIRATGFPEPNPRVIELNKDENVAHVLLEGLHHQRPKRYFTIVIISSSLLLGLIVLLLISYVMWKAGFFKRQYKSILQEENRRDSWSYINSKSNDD
# Chain of AP-2 complex subunit beta (Homo sapiens) (P63010 whole entry, looked up, one chain of several): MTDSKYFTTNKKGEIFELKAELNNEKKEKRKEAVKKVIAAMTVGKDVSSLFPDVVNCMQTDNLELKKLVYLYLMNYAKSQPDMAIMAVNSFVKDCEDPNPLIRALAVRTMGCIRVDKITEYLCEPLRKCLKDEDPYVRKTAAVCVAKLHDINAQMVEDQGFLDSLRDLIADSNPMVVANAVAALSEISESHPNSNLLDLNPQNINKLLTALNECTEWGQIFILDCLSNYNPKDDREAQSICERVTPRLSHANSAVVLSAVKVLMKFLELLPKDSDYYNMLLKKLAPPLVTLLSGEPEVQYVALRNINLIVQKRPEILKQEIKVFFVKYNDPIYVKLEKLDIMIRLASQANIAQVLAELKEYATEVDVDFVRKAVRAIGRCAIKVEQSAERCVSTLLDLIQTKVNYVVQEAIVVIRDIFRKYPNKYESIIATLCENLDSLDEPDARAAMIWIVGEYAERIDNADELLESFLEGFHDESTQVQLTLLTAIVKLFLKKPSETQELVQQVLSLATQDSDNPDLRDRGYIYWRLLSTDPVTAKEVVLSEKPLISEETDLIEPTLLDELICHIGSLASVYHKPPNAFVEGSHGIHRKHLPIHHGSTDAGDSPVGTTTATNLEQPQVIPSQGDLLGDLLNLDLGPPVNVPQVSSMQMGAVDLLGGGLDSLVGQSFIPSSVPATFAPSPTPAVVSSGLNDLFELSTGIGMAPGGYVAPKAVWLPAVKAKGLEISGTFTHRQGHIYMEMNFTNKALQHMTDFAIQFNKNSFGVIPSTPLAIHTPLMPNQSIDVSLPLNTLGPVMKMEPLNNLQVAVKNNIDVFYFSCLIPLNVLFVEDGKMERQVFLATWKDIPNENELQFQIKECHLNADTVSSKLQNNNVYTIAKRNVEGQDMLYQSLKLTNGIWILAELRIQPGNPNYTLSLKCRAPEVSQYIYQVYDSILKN
# Chain of Beta-adrenergic receptor kinase 1 (Homo sapiens) (P25098 whole entry, looked up): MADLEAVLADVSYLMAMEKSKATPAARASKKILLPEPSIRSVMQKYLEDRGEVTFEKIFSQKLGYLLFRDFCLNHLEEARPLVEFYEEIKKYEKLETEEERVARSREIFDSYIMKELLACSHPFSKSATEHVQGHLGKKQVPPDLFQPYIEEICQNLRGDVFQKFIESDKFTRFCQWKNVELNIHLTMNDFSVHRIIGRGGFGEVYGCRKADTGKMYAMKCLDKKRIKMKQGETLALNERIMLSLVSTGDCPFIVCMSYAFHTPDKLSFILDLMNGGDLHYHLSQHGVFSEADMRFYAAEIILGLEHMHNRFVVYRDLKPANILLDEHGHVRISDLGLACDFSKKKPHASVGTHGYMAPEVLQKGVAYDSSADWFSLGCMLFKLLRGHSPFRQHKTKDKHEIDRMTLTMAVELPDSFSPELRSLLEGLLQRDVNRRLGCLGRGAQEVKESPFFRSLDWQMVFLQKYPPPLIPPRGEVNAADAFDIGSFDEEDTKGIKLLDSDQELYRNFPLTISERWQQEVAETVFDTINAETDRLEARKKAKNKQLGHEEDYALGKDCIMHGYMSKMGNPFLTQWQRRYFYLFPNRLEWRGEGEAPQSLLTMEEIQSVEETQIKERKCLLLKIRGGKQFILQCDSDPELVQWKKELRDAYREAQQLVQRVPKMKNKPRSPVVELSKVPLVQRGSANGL
# Chain of Botulinum neurotoxin type A (Clostridium botulinum) (P0DPI0 whole entry, looked up): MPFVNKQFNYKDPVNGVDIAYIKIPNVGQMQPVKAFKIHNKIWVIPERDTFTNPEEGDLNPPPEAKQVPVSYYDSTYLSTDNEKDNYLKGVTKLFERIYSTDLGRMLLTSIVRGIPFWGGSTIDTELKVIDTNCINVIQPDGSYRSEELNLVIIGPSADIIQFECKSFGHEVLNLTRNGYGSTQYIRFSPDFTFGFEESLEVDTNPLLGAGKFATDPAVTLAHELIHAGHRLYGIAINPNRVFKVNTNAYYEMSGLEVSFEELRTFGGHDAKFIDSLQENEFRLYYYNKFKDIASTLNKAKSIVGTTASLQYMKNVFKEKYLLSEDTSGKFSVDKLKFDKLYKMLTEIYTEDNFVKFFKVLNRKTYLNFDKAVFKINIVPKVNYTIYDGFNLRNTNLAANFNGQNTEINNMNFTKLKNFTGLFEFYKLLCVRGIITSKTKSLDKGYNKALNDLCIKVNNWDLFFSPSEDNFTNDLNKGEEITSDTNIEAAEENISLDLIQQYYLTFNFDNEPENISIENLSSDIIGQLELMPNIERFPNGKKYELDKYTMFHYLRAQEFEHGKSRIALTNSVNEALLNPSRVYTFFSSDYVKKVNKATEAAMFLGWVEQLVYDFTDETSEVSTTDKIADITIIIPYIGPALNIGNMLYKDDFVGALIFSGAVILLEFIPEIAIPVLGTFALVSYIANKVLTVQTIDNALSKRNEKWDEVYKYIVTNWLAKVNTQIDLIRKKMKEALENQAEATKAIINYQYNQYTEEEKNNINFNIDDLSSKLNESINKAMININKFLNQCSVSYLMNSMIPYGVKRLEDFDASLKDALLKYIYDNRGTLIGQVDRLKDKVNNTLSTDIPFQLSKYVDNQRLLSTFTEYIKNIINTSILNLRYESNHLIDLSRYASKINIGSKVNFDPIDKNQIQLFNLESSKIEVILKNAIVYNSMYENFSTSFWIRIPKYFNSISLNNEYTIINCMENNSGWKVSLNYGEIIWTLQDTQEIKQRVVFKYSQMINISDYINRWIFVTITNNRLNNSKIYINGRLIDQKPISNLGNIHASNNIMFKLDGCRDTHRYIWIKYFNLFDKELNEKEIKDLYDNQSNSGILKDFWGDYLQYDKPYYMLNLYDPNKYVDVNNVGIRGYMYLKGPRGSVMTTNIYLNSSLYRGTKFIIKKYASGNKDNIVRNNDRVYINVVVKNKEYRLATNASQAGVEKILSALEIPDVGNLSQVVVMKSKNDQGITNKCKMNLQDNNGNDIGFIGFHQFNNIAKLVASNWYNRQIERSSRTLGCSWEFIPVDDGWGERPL
SMILES,percent of DMSO control GFP [1],GFP response vs DMSO [2],percent response of DMSO control [3],GFP response vs DMSO [4],"GFP response, % of DMSO [5]",double positive events [6] [%],vesicle binding response [6],inhibition [7],superoxide response (% of plate) [8],aptamer binding inhibition [9],response [10],inhibition [11],response [12],binding (% of control) [13],inhibition [14],inhibition [15],inhibition [16],efflux inhibition (fraction of control) [17],inhibition [18],differentiation response [19]
CC12CN3CC(C)(CN(C1)C3c1cccs1)C2O (stereo not given),105% (inactive),98.3% (inactive),109% (inactive),83.5% (inactive),104% (inactive),67,976% (inactive),4.73% (inactive),106% (inactive),2% (inactive),-7.61% (inactive),1.53% (inactive),1.19% (inactive),98% (inactive),-2.4% (inactive),-1.2% (inactive),7.5% (inactive),-0.07 (inactive),0% (inactive),0.24% (inactive)
O=c1c2ccccc2nc(/C=C/c2ccc3c(c2)OCO3)n1-c1ccccc1,102% (inactive),105% (inactive),100% (inactive),110% (inactive),98.9% (inactive),59.9,140% (inactive),1.44% (inactive),90.1% (inactive),4% (inactive),-4.14% (inactive),-1.43% (inactive),-7.21% (inactive),106% (inactive),-0.7% (inactive),0.6% (inactive),-5% (inactive),0.33 (inactive),0% (inactive),7.82% (inactive)
CC(C)[N+](C)(CCC(C(N)=O)(c1ccccc1)c1ccccc1)C(C)C,105% (inactive),107% (inactive),107% (inactive),99.1% (inactive),106% (inactive),61.6,144% (inactive),5.61% (inactive),110% (inactive),2% (inactive),9.5% (inactive),-5.08% (inactive),0.78% (inactive),101% (inactive),-5% (inactive),-2.6% (inactive),-9.4% (inactive),-0.61 (inactive),21% (inactive),-8.96% (inactive)
C[C@H]1CC[C@@]2(C)[C@@H](CC[C@@H]3[C@@H]2CC[C@]2(C)[C@@H](O)CC[C@@H]32)C1,99.9% (inactive),103% (inactive),92% (inactive),137% (inactive),102% (inactive),61,376% (inactive),6.4% (inactive),97.5% (inactive),0% (inactive),8.67% (inactive),-8.56% (inactive),1.08% (inactive),99.5% (inactive),2% (inactive),1.1% (inactive),-4.7% (inactive),-0.03 (inactive),-3% (inactive),-8.8% (inactive)
NNC(=O)c1ccc(Cl)cc1,102% (inactive),103% (inactive),104% (inactive),102% (inactive),102% (inactive),56.2,114% (inactive),0.25% (inactive),88.1% (inactive),-2% (inactive),7.16% (inactive),3.28% (inactive),3.19% (inactive),98.7% (inactive),-1.9% (inactive),0.4% (inactive),6.8% (inactive),-0.36 (inactive),-3% (inactive),2.74% (inactive)
Cn1c(O)c(C=NCCc2c[nH]c3ccccc23)c(=O)n(C)c1=O,100% (inactive),111% (inactive),97.7% (inactive),120% (inactive),110% (inactive),76.2,17400% (inactive),5.03% (inactive),106% (inactive),5% (inactive),-8.95% (inactive),-3.21% (inactive),3.13% (inactive),96.8% (inactive),-1.3% (inactive),1.4% (inactive),-1.6% (inactive),-0.06 (inactive),6% (inactive),-23.2% (inactive)
CC(C)CC12CN3CCN(CC(C3)C1O)C2 (stereo not given),89.8% (inactive),116% (inactive),111% (inactive),89.7% (inactive),105% (inactive),65.4,153% (inactive),-2.27% (inactive),91.5% (inactive),-7% (inactive),4.34% (inactive),-0.1% (inactive),-1.9% (inactive),110% (inactive),3.6% (inactive),-0.7% (inactive),-4.5% (inactive),-0.28 (inactive),13% (inactive),10.6% (inactive)
C[C@]12CCC(=O)C=C1CCC1C2CC[C@@]2(C)C1CC[C@@]2(O)CC#N (stereo not given in full),99.8% (inactive),105% (inactive),101% (inactive),90.7% (inactive),98% (inactive),71.1,961% (inactive),12% (inactive),95.6% (inactive),5% (inactive),-3.28% (inactive),-0.45% (inactive),-1.52% (inactive),97.9% (inactive),3.3% (inactive),-0.9% (inactive),-2.6% (inactive),-0.07 (inactive),8% (inactive),11% (inactive)
